Compounds with a hit are over-represented: about 3.2% of the library has one in this group of screens.
GDH-TPI counter: inhibits GDH-TPI coupling enzymes, artifact for Mtb FBA screen | inhibition, % at 4.8 µM | 1.2% of 360,000 active | AID 588335 | GDH-TPI coupled enzyme counterscreen, NADH absorbance; in the data active means inhibition above about 30%
Yp Topo-I inh: inhibitors of Yersinia pestis topoisomerase I. 0.064% of 360,000 active. Y. pestis Topo-I cleavage product accumulation, plate reader. activity, % at 10 µM; in the data active means activity above about 50%, passing the limit was not always enough
TcdB GH inh: inhibitors of Clostridioides difficile toxin B glycohydrolase; P18177; TcdB glycohydrolase enzymatic assay, plate reader; inhibition, % at 9.99 µM; 0.24% of 350,000 active; in the data active means inhibition above about 10%
Mtb FBA inh: Mtb fructose-bisphosphate aldolase inhibition. inhibition, % at 1 µM. 2.3% of 360,000 active. purified M. tuberculosis FBA, fluorescence read-out; in the data active means inhibition above about 27%
Target sequence (P9WQA3 whole entry, looked up): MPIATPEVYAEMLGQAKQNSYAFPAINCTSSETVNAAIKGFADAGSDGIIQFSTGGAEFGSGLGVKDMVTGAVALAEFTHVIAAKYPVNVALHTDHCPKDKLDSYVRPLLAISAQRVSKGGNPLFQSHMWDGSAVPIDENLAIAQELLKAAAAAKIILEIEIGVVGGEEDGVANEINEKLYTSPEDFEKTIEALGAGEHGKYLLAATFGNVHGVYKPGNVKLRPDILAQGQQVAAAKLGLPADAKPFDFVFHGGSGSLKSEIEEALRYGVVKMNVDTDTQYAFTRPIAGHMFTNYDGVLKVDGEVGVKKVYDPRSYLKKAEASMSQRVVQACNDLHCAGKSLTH
PrPC TRFRET: inhibitors of human cell surface prion protein PrPC. P04156. TR-FRET read-out. inhibition, % at 13.8 µM. 0.43% of 370,000 active. AID 720596; in the data active means inhibition above about 24%
Numbers stand for hits; 0 = inactive; - = no result shown; + = active, no number.

SMILES	GDH-TPI counter	Yp Topo-I inh	TcdB GH inh	Mtb FBA inh	PrPC TRFRET
COc1cc2c(cc1OC)CN(CC(=O)Nc1ccccc1SC)CC2	0	0	0	0	0
COCC#Cc1cnc2c(c1)C(=O)N([C@H](C)CO)C[C@H](C)[C@H](CN(C)C(=O)c1cccnc1)O2	-	-	0	-	-
C[C@@H]1CN([C@H](C)CO)C(=O)c2cc(NC(=O)c3ccncc3)ccc2O[C@@H](C)CCCCO[C@@H]1CN(C)C(=O)C1CCCCC1	-	-	0	-	-
CCCn1c(=N)c(S(=O)(=O)c2ccc(F)cc2)cc2c(=O)n3ccccc3nc21	0	0	0	0	0
CCCOC(=O)C(=O)NNc1ccccc1	0	0	0	0	0
CCC(CC)=NNC(=O)c1ccccc1OCc1ccc(F)cc1	0	0	-	0	0
COc1ccccc1CNC(=O)c1ccc2nc3[nH]c4ccccc4c3nc2c1	40	0	0	0	0
CC(C)NC(=O)N(C)C[C@@H]1Oc2ncc(-c3ccc(C(=O)N(C)C)cc3)cc2C(=O)N([C@H](C)CO)C[C@@H]1C	-	-	0	-	-
Cc1ccc2cc(CN(Cc3ccco3)S(=O)(=O)c3c(C)ccc4nsnc34)c(=O)[nH]c2c1	32	0	-	0	0
O=C(c1ccc(F)cc1)N1C[C@@H]2[C@H](c3ccccc31)[C@H](CO)N2Cc1ccc2c(c1)OCO2	-	-	0	-	-
CSc1ccc(/C=N/NC(=O)c2ccccc2Cl)cc1	72	0	0	0	0
CN1C(=O)C(=Cc2ccc(N3CCCCCC3)cc2)C(=O)N(C)C1=O	54.5	0	0	0	0
COc1ccc(CNC(=O)Nc2cccc(C(F)(F)F)c2)cc1OC	0	0	-	0	0
C[C@@H]1CN([C@H](C)CO)C(=O)c2cc(-c3ccccc3F)cnc2O[C@@H]1CN(C)Cc1cccc(C(=O)O)c1	-	-	0	-	-
Cc1ccc(-n2c(C)cc(C=C(C#N)C#N)c2C)cc1	39	0	-	0	0
CC(=O)Nc1ccc2oc(-c3ccccc3)nc2c1	0	0	0	173.1	0
CCCCn1nc(C(=O)Oc2ccc3c(C)cc(=O)oc3c2)c2ccccc2c1=O	0	0	0	+	0
Cc1ccc(SCc2c(C(=O)N/N=C/c3ccc4c(c3)OCO4)nnn2-c2nonc2N)cc1	0	0	0	0	0
COc1ccc(CN(C(=S)Nc2ccccc2)C2CC(=O)N(c3ccc(F)cc3)C2=O)cc1 (stereo unspecified)	0	0	-	0	0
C[C@@H]1CN([C@H](C)CO)C(=O)c2cc(C3=CCCCC3)cnc2O[C@@H]1CN(C)C(=O)Cc1cccnc1	-	-	0	-	-
Cc1c(C)c2c(OCC(=O)N[C@@H](CC(C)C)C(=O)O)cc3c(c2oc1=O)CCC(C)(C)O3	0	0	0	+	0
CCOc1cc(C2C3=C(CCCC3=O)N(CC(=O)O)C3=C2C(=O)CCC3)ccc1OC	0	0	0	0	0
CN(C)N1C(=O)/C(=C/c2ccco2)SC1=Nc1ccccc1	40	0	0	0	0
CC(=O)Nc1cc(-c2ccc(S(C)(=O)=O)cc2)cn2c(-c3ccc(F)cc3)cnc12	0	0	0	0	0
CC(=O)Nc1ccc(-c2cc(C(=O)O)c3cc4ccccc4cc3n2)cc1	0	0	0	0	0
SMILES	GDH-TPI counter	Yp Topo-I inh	TcdB GH inh	Mtb FBA inh	PrPC TRFRET
CSC[C@H](NC(=O)COc1cc2c(c3oc(=O)cc(C)c13)CCC(C)(C)O2)C(=O)O	0	0	0	+	0
CCCCC(CC)COCCCN=Cc1c(O)[nH]c(=S)[nH]c1=O (stereo unspecified)	39	0	0	0	0
O=c1cc(CN2CCN(S(=O)(=O)c3cccc(Cl)c3)CC2)c2ccc(O)cc2o1	0	0	0	118.2	0
O=C(CSc1n[nH]c(=O)[nH]c1=O)N/N=C/C=C\c1ccccc1	0	0	0	0	0
CC(=O)Nc1cc(-c2ccc(F)cc2)[nH]n1	0	0	10.6	0	0
CN(Cc1ccco1)S(=O)(=O)c1nnc(NC(=O)c2ccc(F)cc2)s1	38	0	0	0	0
O=S(=O)(Nc1ccc(-c2nc3cccnc3s2)cc1)c1cc(F)ccc1F	0	0	0	+	0
C[C@@H]1CN([C@@H](C)CO)C(=O)c2cc(NS(C)(=O)=O)ccc2O[C@@H](C)CCCCO[C@@H]1CN(C)C(=O)Nc1ccccc1	-	-	0	-	-
C[C@@H]1CN([C@H](C)CO)C(=O)c2cc(C#Cc3ccccc3F)cnc2O[C@H]1CN(C)C(=O)C1CCC1	-	-	0	-	-
N#Cc1c(N)n(-c2cccc(C(=O)O)c2)c2nc3ccccc3nc12	43	0	0	+	0
COc1ccc(NC(=O)CSc2nccn2C)cc1S(N)(=O)=O	0	0	11.3	0	0
COCC(=O)Nc1ccc2c(c1)C(=O)N(C)C[C@H](OC)[C@H](C)CN(Cc1ccccn1)[C@H](C)CO2	-	-	0	-	-
Nc1ncc([N+](=O)[O-])cc1Br	51.9	0	0	0	0

Screening data as filed in PubChem BioAssay.
